By AC50 is commonly meant the concentration giving half of the maximal activity seen.

The record followed here is PubChem BioAssay (EPA / NIEHS).

Several values for one entry are separate records, joined by “and”; a condition that tells them apart may be missing. Equal entries are not always repeated. Activity calls are given as the source filed them. The calls were made as follows: active = hit-call score of the fitted dose curve at least 0.9, where 1 is the maximum; inactive = score below 0.9.

A short description of this assay: BSK_SAg_Proliferation: Cell Proliferation Assessment in the BioMAP Diversity Plus: SAg Assay (AID 2283095). The settings on record: primary human HUVEC with PBMC. The protocol: BSK_SAg is a cell-based, multiplexed-readout assay that uses umbilical vein endothelium and peripheral blood mononuclear cells, a human vascular primary cell co-culture, with measurements taken at 24 hours after chemical dosing in a 96-well plate.BSK_SAg_Proliferation is an assay component in the BSK_SAg assay. It measures protein content, a form of viability reporter, as detected with absorbance signals by Sulforhodamine staining technology. Data from the assay component BSK_SAg_Proliferation was analyzed into 1 assay endpoint. This assay endpoint, BSK_SAg_Proliferation, was analyzed with bidirectional fitting relative to DMSO as the negative control and baseline of activity. Using a type of viability reporter, measures of total protein for gain or loss-of-signal activity can be used to understand the viability at the cellular-level. Furthermore, this assay endpoint can be referred to as a secondary readout, because this assay has produced multiple assay endpoints where this one serves a viability function. To generalize the intended target to other relatable targets, this assay endpoint is annotated to the cell cycle intended target family, where the subfamily is proliferation.
The levels of cell surface (or secreted, indicated by the prefix "s") biomarker endpoints were measured by ELISA. Overt cytotoxicity to cells in confluent adherent cultures (all systems other than the BT system) was assessed by measuring total protein levels using sulforhodamine B (SRB) staining in parallel cultures at the time of biomarker measurements, indicated as SRB endpoints. For proliferation assays for adherent cell types, individual cell types are cultured at sub-confluence and relative cell numbers quantified by SRB staining at time points optimized for each system (48 h: 3C and CASM3C systems; 72 h: BT and HDF3CGF systems; 96 h: SAg system). SRB was performed by staining cells with 0.1% SRB after fixation with 10% TCA and reading wells at 560 nm.Viability and proliferation of PBMC (T cells) was quantified by Alamar Blue reduction for the SAg and BT systems. For PBMC viability (referred to as PBMC Cytotoxicity within the assay endpoint names), cells were plated (75,000/well in a 96-well plate) and then chemical samples added for 1 h before addition of activators, SEB and TSST-1 (20 ng/mL final concentration each). Cells were incubated for 90 h. Then, Alamar Blue (20 uL/well) (Invitrogen, Cat DAL1100) was added for 6 h, and the plates were read with a fluorescence microplate reader at 546/580 nm (excitation/emission). For PBMC proliferation, cells were plated and activated as above but incubated for only 16 h prior to addition of Alamar Blue. Plates were read after 6 h.
As for `CCCN(CCC)c1c([N+](=O)[O-])cc(S(N)(=O)=O)cc1[N+](=O)[O-]`, the AC50 was 30.2 µM (active) [middle of 4 runs].
As for `COc1ccc(C(c2ccc(OC)cc2)C(Cl)(Cl)Cl)cc1`, the AC50 was 12 µM (active).
Still for that read-out and setting: with `N#Cc1cc(Br)c(O)c(Br)c1` the figure was 33.4 µM (active).
`CCNc1nc(Cl)nc(NC(C)C)n1`: the outcome was inactive.
With `CNC(=O)ON=CC(C)(C)SC`, the outcome was inactive.
On to `CCCCOC(=O)c1ccccc1C(=O)OCCCC`, for which the AC50 was 29.2 µM (active) and 31.4 µM (active).
Regarding `COc1nc(C)nc(NC(=O)NS(=O)(=O)c2ccccc2Cl)n1`, the result was inactive.
Turning to `CC(C)Oc1cc(-n2nc(C(C)(C)C)oc2=O)c(Cl)cc1Cl`, the AC50 was 31.3 µM (active).
With `O=C(O)COc1nc(Cl)c(Cl)cc1Cl`, the result was inactive.
As for `COC(=O)N(OC)c1ccccc1COc1ccn(-c2ccc(Cl)cc2)n1`, the AC50 was 3.97 µM (active).
Regarding `COP(N)(=O)SC` (stereo not given), the result was inactive.
As for `CCCCNC(=O)OCC#CI`, the AC50 is 2.71 µM (active) and 2.68 µM (active).
The same measure, in the same setting: with `N#Cc1nn(-c2c(Cl)cc(C(F)(F)F)cc2Cl)c(N)c1S(=O)C(F)(F)F` (stereo not given) the figure was 15.6 µM (active).
The same measure, in the same setting: the same measure for `CCCC1COC(Cn2cncn2)(c2ccc(Cl)cc2Cl)O1` (stereo not given): 20.7 µM (active).
On to `Oc1ccccc1-c1ccccc1`, for which the outcome was inactive.
On to `O=C(O)c1nc(Cl)ccc1Cl`, for which the result was inactive.
For `CC1COC(Cn2cncn2)(c2ccc(Oc3ccc(Cl)cc3)cc2Cl)O1` (stereo not given), the AC50 was 14.7 µM (active).
In the case of `CCOC(=O)CC(SP(=S)(OC)OC)C(=O)OCC` (stereo not given), the result was inactive.
For `CNC(=S)S`, the AC50 was 11.9 µM (active).
For the molecule `CC(Oc1ccc(Cl)cc1Cl)C(=O)O` (stereo not given), the outcome was inactive.
`CS/C(C)=N/OC(=O)N(C)SN(C)C(=O)O/N=C(\C)SC`: the AC50 is 5.3 µM (active).
As to `COc1nc(NC(C)C)nc(NC(C)C)n1`, the result was inactive.
With `CC(C)C1(C)N=C(c2nc3ccccc3cc2C(=O)O)NC1=O` (stereo not given), the outcome was inactive.
For `COP(=S)(OC)Oc1nc(Cl)c(Cl)cc1Cl`, the AC50 was 20 µM (active).
Still for that read-out and setting: the same measure for `N#CC(CCc1ccc(Cl)cc1)(Cn1cncn1)c1ccccc1` (stereo not given): 8.6 µM (active); for `CCOc1cc(Oc2ccc(C(F)(F)F)cc2Cl)ccc1[N+](=O)[O-]`: 18.5 µM (active); for `CO/C=C(/C(=O)OC)c1ccccc1Oc1cc(Oc2ccccc2C#N)ncn1`: 13.9 µM (active) [middle of 4 runs].
As to `CON(C)C(=O)Nc1ccc(Cl)c(Cl)c1`, the outcome was inactive.
As to `CCCCNC(=O)n1c(NC(=O)OC)nc2ccccc21`, the AC50 is 6.25 µM (active).
With `Cc1cc(Cl)ccc1OCC(=O)O`, the result was inactive.
On to `C=CCC1=C(C)[C@@H](OC(=O)[C@@H]2[C@@H](C=C(C)C)C2(C)C)CC1=O`, for which the AC50 is 33.8 µM (active).
Consider `COc1cnc(OC)n2nc(NS(=O)(=O)c3c(OCC(F)F)cccc3C(F)(F)F)nc12`, for which the outcome was inactive.
For the molecule `Cc1c(F)c(F)c(COC(=O)C2C(/C=C(\Cl)C(F)(F)F)C2(C)C)c(F)c1F` (stereo not given), the AC50 was 26.6 µM (active).
Still for that read-out and setting: the same measure for `CCc1nn(C)c(C(=O)NCc2ccc(C(C)(C)C)cc2)c1Cl`: 20 µM (active); for `O=C(Nc1ccccc1)Nc1ccnc(Cl)c1`: 33.5 µM (active).
Same read-out and setting: the same measure for `CCOC(=O)C(Cl)Cc1cc(-n2nc(C)n(C(F)F)c2=O)c(F)cc1Cl` (stereo not given): 21.2 µM (active).
Still for that read-out and setting: with `CCOP(=S)(OCC)SCn1c(=O)oc2cc(Cl)ccc21` the figure was 29 µM (active).
`COC(=O)C=C(C)OP(=O)(OC)OC`: the outcome was inactive.
With `CC1=C(C(=O)Nc2ccccc2)SCCO1`, the outcome was inactive.
Consider `C=CCC1=C(C)C(OC(=O)C2C(C=C(C)C)C2(C)C)CC1=O` (stereo not given), for which the AC50 was 30.9 µM (active) [middle of 4 runs].
